# Only some compounds are listed: those with a hit (about 2.4% of all), similar ones and a draw of the others.
# Cruzain inh noDet – qHTS Assay for Promiscuous and Specific Inhibitors of Cruzain (without detergent). Cruzipain (Trypanosoma cruzi), P25779. purified cruzain, Z-FR-AMC fluorescence, no detergent. Potency, µM, hits mostly inhibitors. actives 2.3% (n = 200,000). AID 1476, 2009; note: nearly all actives have a fitted effect of over 40% in size
# Target sequence (P25779 123-467 limits assumed): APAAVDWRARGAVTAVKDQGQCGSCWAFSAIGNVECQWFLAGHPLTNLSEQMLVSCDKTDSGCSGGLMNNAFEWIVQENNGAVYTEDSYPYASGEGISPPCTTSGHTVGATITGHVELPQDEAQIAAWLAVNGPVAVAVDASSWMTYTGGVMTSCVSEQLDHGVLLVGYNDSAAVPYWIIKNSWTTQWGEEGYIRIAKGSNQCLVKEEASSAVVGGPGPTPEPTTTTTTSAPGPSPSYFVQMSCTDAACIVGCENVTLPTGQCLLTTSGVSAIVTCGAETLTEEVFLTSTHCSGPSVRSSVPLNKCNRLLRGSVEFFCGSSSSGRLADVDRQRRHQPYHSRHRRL
#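 Purified cruzain at 1.5 nM, pre-incubated 15 min with compound at room temperature in 100 mM sodium acetate pH 5.5, 5 mM DTT, 0.00005% Triton X-100. Reaction started with 2 uM Z-FR-AMC; AMC fluorescence increase over 60 s gives rate.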
# Cruzain Triton – qHTS Assay for Promiscuous and Specific Inhibitors of Cruzain (with detergent). purified cruzain, Z-FR-AMC fluorescence, 0.01% Triton. Cruzipain (Trypanosoma cruzi), P25779. Potency, µM, usual class: inhibitors. actives 0.43% (n = 200,000); note: nearly all actives have a fitted effect of over 40% in size
#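 In this qHTS format, compounds are incubated with 1.5 nM cruzain for 15 min at room temperature before 2 uM Z-FR-AMC is added. Release of AMC is followed at 360/450 nm, and progress is taken as the 60 s fluorescence difference.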
# Papain counter – qHTS Assay for Inhibitors of Papain: Counterscreen for Cruzain Assay; shares compounds with Cruzain Triton; AID 2161, 2009; actives 41% (n = 410); purified papain, Z-FR-AMC fluorescence cleavage; Potency, µM, most hits filed as inhibitors; note: nearly all actives have a fitted effect of over 35% in size
# Target sequence (P00784 whole entry, looked up): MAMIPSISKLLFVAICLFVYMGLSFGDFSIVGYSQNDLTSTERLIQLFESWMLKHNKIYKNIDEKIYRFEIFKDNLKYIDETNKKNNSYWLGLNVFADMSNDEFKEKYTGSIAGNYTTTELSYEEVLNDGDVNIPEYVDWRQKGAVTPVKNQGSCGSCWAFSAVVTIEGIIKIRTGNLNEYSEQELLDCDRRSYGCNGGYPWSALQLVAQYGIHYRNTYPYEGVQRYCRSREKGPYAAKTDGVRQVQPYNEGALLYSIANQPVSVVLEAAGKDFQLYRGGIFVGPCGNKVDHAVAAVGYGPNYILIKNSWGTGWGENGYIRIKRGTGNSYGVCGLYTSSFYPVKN
# A number is an active result; - = inactive; ? = inconclusive; . = no result given. Calls come from the whole dose curve; as a rule, active = well fitted curve in the direction sought with a large enough effect; inconclusive = small, poorly fitted or top-dose-only effect, or another doubt; inactive = no such curve, though single readings can be large; an effect the other way counts as inactive or inconclusive.
SMILES,Cruzain inh noDet,Cruzain Triton,Papain counter
CCCNC(=O)Cn1c(SCc2ccccc2C)nc2ccncc21,.,.,-
O=C(Cn1c(COc2ccc(Cl)cc2)nc2ccccc21)NCC(F)(F)F,-,-,.
CN(C)c1ccccc1,-,-,.
CN(C)CCNc1nc(-c2ccco2)c2c(c1C#N)CC(C)(C)OC2,-,-,.
Cc1cccc2cc(CN(Cc3ccccc3)Cc3nnnn3Cc3ccccc3)c(=O)[nH]c12,.,.,-
CCOc1cc(OCC)cc(C(=O)NC(=S)Nc2cccc(C(F)(F)F)c2)c1,-,-,.
CNc1oc(-c2ccccc2)nc1C#N,-,-,.
O=C(c1cc(-c2ccccc2)nc2ccccc12)N1CCc2ccccc2C1,-,-,.
CCOc1cc(NC(=O)c2ccco2)c(OCC)cc1NC(=O)CCC(=O)NCc1cccnc1,-,-,.
O=C(c1cn(CC(=O)N2CCCCC2)c2ccccc12)C1CC1,-,-,.
Cc1ccc2[nH]c(=O)c(CN(Cc3ccccc3)Cc3nnnn3Cc3ccccc3)cc2c1,.,.,-
Cc1ccc2[nH]c(=O)c(CN(CCCO)Cc3nnnn3Cc3ccco3)cc2c1,.,.,-
CCN(CC)c1ccc(NC(=O)CN(C)S(=O)(=O)c2cccc3nsnc23)c(C)c1,-,-,.
Cc1ccc2[nH]c(=O)c(CN(Cc3ccco3)Cc3nnnn3Cc3ccccc3)cc2c1,.,.,-
O=C(NCCc1nc2ccccc2n1CCCOc1cccc2ccccc12)C1CCCCC1,.,.,-
CCCCNC(=O)Cn1c(SCc2ccccc2C)nc2ccncc21,.,.,-
CC1(C)Cc2c(C#N)c(N3CCN(C(=O)c4ccco4)CC3)nc(-c3ccco3)c2CS1,16µM,28µM,3.5µM
CCc1ccc(C2C(C#N)=C(N)SC(N)=C2C#N)cc1,-,-,.
COc1ccc(N=C2NC(=O)S/C2=C\c2ccc(N(C)C)cc2)cc1,?,-,.
CCN(c1ccccc1)c1nc(C#N)nc(N(CC)c2ccccc2)n1,.,.,3.2µM
CCC(C)C(=O)OC1C(O)C2C(CN3CC(C)CCC3[C@]2(C)O)C2C[C@]34O[C@@]5(O)C(OC(=O)C(C)(O)CC)CCC3(C)C5C(OC(C)=O)C(OC(C)=O)C4[C@@]21O (some centres not stated),-,-,.
CCCN(CCC)c1nc(N)nc(C#N)n1,.,.,2µM
COc1ccccc1NC(=O)c1sc(NC(=O)c2ccco2)c(C#N)c1C,-,-,.
COc1ccc(OC)c(Nc2nc(C3CC3)nc3c2nnn3Cc2ccccc2)c1,-,-,.
Cc1noc(C)c1C(=O)N1CCC2(CC1)CCN(c1ccncc1)CC2,-,-,.
SMILES,Cruzain inh noDet,Cruzain Triton,Papain counter
CC(C)C(NS(=O)(=O)c1cccc2nsnc12)C(=O)NCCC1=CCCCC1 (configuration not stated),-,-,.
CC(C)C[C@H](N)c1nnc(S(=O)(=O)Cc2ccc(F)cc2)o1,13µM,13µM,-
O=c1c2ccccc2sc2nc(C3CCCCC3)n(Cc3ccco3)c(=O)c12,-,16µM,-
Cc1cc2c(cc1S(=O)(=O)NCc1ccc(F)cc1)OCC(=O)N2,-,-,.
CCOc1ccc(OCCOCCn2c(-c3ccc(Cl)cc3)nc3ccccc3c2=O)cc1,-,-,.
O=C(Nc1ccccc1)c1ccc2nc(-c3ccco3)c(-c3ccco3)nc2c1,?,?,13µM
CCOC(=O)c1cc2c(=O)n3ccccc3nc2n(Cc2ccco2)c1=NC(=O)c1cccnc1,-,16µM,-
Cc1ccc(-n2c(SCC(=O)Nc3ccc4cn[nH]c4c3)nnc2-c2ccco2)cc1,-,-,.
CC(C)c1ccc(NC(=O)COc2nnc(-c3cccs3)c(-c3cccs3)n2)cc1,-,-,.
Cc1ccc(N2CCN(S(=O)(=O)N3CCCCCC3)CC2)cc1Cl,-,-,.
Cc1cccc(C)c1OCCCn1c(CCNC(=O)C2CCCCC2)nc2ccccc21,-,3.5µM,-
CCc1ccc2[nH]c(=O)c(CN(Cc3ccccc3)Cc3nnnn3Cc3ccccc3)cc2c1,.,.,-
CNC(=O)c1ccc2nc(-c3ccco3)c(-c3ccco3)nc2c1,.,.,32µM
COc1cc(/C=N/NC(=S)Nc2cccc(S(=O)(=O)N(C)C)c2)ccc1O,-,-,.
CCc1ccc(NC(=O)Cn2c(SCc3ccc(C)cc3)nc3ccncc32)cc1,.,.,-
COc1ccccc1-c1nnc(NC(=O)c2ccccc2F)o1,-,-,.
Cc1ccc(NC(=O)/C(=C/c2cccc([N+](=O)[O-])c2)NC(=O)C2CCCCC2)cc1,-,-,.
CCn1c(CSc2nnc(C)n2-c2ccccc2)nc2cc(S(=O)(=O)N(C)C)ccc21,-,-,.
CC/C(O)=C1\C(=O)CC(c2ccccc2)CC1=NCCC(=O)O (configuration not stated),-,-,.
CCOC(=O)C1=C(CSc2nc(CC)c(C)cc2C#N)OC(N)=C(C#N)C1c1ccccc1 (configuration not stated),-,-,.
CCN(CC)c1nc(SCC(=O)O)nc(N(CC)CC)n1,-,-,.
Cn1c(SCC(=O)c2cc3ccccc3o2)nnc1-c1ccccc1,-,-,.
COc1ccccc1NS(=O)(=O)c1cc(NC(=S)NCCN2CCOCC2)ccc1N1CCOCC1,?,-,.
Cc1cc(C)cc(N(C(=O)CNC(=O)c2cccs2)C(C(=O)NC2CCCC2)c2cccnc2)c1 (configuration not stated),-,-,.
COC(=O)c1ccccc1NC(=O)Cn1c(=O)n(Cc2ccc(C(=O)NCc3ccc4c(c3)OCO4)cc2)c(=O)c2ccccc21,-,-,.
SMILES,Cruzain inh noDet,Cruzain Triton,Papain counter
Cn1c(=O)oc2cc(S(=O)(=O)NC3CCCc4ccccc43)ccc21 (configuration not stated),-,-,.
CCN(CC)c1nc(C#N)nc(N(CC)CC)n1,16µM,13µM,5µM
O=C1CN(S(=O)(=O)c2ccc(Cl)cc2)CC(=O)N1CCc1ccccc1,-,-,.
Cc1ccc2c(c1)C(c1ccc([N+](=O)[O-])cc1)=NNC(c1ccc(Br)cc1)=N2,?,-,.
COC(=O)C1CSc2[nH]c(=O)sc2C1c1ccc(O)c(OC)c1 (configuration not stated),-,-,.
CC(=O)c1ccc(NC(=O)CSc2nc3nc(C)cc(C)n3n2)cc1,-,-,.
Oc1ccc(Cl)c(Cl)c1,-,-,.
O=C1c2ccccc2C(=O)N1c1ccc(-c2nc3ccccc3o2)cc1,-,-,.
Cc1ccc2cc(CN(Cc3ccco3)Cc3nnnn3Cc3ccco3)c(=O)[nH]c2c1,.,.,-
CCc1ccccc1NC(=O)Cn1c(SCc2ccc(F)cc2)nc2ccncc21,-,-,.
CCN(Cc1ccccc1)C(=O)Cn1ncc2c(=O)oc3ccc(C)cc3c21,-,-,.
COc1ccc(-n2cc(-c3ccccc3)c3c(NCc4cccc(Cl)c4)ncnc32)cc1,-,-,.
O=C(NCN1CCCCC1)c1cnccn1,-,-,.
COc1ccc(C2C=C(c3ccc(F)cc3)Nc3nc(-c4ccc(Cl)cc4)nn32)cc1 (configuration not stated),-,-,.
CCc1ccc(OCc2nnc(SCC(=O)Nc3cccc(C(=O)N4CCOCC4)c3)o2)cc1,?,-,.
O=C(CSc1nnc(COc2ccc(Cl)cc2)o1)N1CCN(c2ccccc2)CC1,-,-,.
O=C(NC(NC(=S)Nc1ccccc1)C(Cl)(Cl)Cl)c1cccc(Cl)c1 (configuration not stated),-,?,.
O=C(NC1CC1)c1ccc2nc(-c3ccco3)c(-c3ccco3)nc2c1,.,.,32µM
O=C(CNC(=O)C1CCCCC1)OCC(=O)c1cccc(Cl)c1,.,.,14µM
CCn1c2ccccc2c2cc(NC(=O)C(C)Oc3ccccc3)ccc21 (configuration not stated),?,-,.
CCN(CC)S(=O)(=O)c1ccc(-c2nnc(SCC(=O)N3CCc4ccccc43)o2)cc1,-,-,.
COc1ccc2cc3cc(C(=O)NCCCN4CCOCC4)oc3nc2c1,?,32µM,16µM
O=C(CSc1nnc(-c2ccccc2Br)n1-c1ccccc1)c1ccc(F)cc1,?,-,.
